The record followed here is PubChem BioAssay (EPA / NIEHS).

Experiment [1] has as its target Glucocorticoid receptor (Homo sapiens) (UniProt P04150). The experiment can be described thus: ATG_GR_TRANS: Attagene TRANS-FACTORIAL HepG2 Assay for human Glucocorticoid Receptor (GR) (AID 2282978).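 Note: activators score as hits since higher reporter transcript over DMSO is fitted.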 The following applies: HepG2 Attagene TRANS GR reporter, mRNA transcription. Put shortly: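 In this trans-factorial format, exogenous NR-GAL4 chimeric proteins in transfected HepG2 cells regulate GAL4-UAS reporter transcription. After 24 h treatment, reporter mRNA induction relative to DMSO is read by RT-PCR and capillary electrophoresis.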

Experiment [2] concerns the target Hepatocyte nuclear factor 4-alpha (Homo sapiens) (UniProt P41235). Description: ATG_HNF4a_TRANS: Attagene TRANS-FACTORIAL HepG2 Assay for human Hepatocyte Nuclear Factor 4 alpha (HNF4a) (AID 2282982). Conditions: HepG2 HNF4a transactivation reporter, mRNA readout. A digest of the protocol: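 Endpoint reflects transcriptional activation of a GAL4-UAS reporter by an HNF4a-GAL4 chimera in transfected HepG2 cells, 24 h post-dosing. Fluorescence from RT-PCR products separated by capillary electrophoresis; DMSO baseline.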

A short description of experiment [3]: ATG_M_32_TRANS: Attagene TRANS-FACTORIAL HepG2 Assay for M32 Transcription Factor (Internal Marker) (AID 2282984).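 Note: transcript level of a background control reporter unit measured by RT-PCR and capillary electrophoresis.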 Conditions: HepG2 Attagene TRANS M32 internal marker reporter. A digest of the protocol:
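Internal-marker readout from a multiplexed transcription reporter panel. HepG2 cells were transfected with GAL4-UAS reporter units, treated 24 hours, and reporter transcript levels determined by fluorescence after RT-PCR and capillary separation.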

The target of experiment [4] is Nuclear receptor subfamily 4 group A member 2 (Homo sapiens) (UniProt P43354). The experiment can be described thus: ATG_NURR1_TRANS: Attagene TRANS-FACTORIAL HepG2 Assay for human Nuclear Receptor Related Protein 1 (NURR1) (AID 2282985). The following applies: HepG2 Attagene TRANS reporter, mRNA readout. A digest of the protocol: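 Endpoint: reporter mRNA increase relative to DMSO. HepG2 cells transfected with reporter units, treated 24 h; RNA processed by RT-PCR, labelling, HpaI digestion and capillary electrophoresis.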

The target of experiment [5] is Transcriptional activator Myb (Homo sapiens) (UniProt P10242). Description: ATG_Myb_CIS: Attagene CIS-FACTORIAL HepG2 Assay for human Myeloblastosis (Myb) Proto-Oncogene Transcription Factor (AID 2282986; active = hit-call score of the fitted dose curve at least 0.9, where 1 is the maximum; inactive = score below 0.9). The following applies: HepG2 Attagene CIS-FACTORIAL Myb reporter transcription; actives raise or lower the signal. A digest of the protocol:
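Steps: transfect HepG2 with cis-regulated reporter units; dose with chemical for 24 h; isolate RNA, reverse-transcribe, PCR-amplify and FAM-label reporter sequences; digest with HpaI; resolve by capillary electrophoresis. Activity fitted in both directions relative to DMSO.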

Experiment [6] addresses Nuclear respiratory factor 1 (Homo sapiens) (UniProt Q16656). The experiment can be described thus: ATG_NRF1_CIS: Attagene CIS-FACTORIAL HepG2 Assay for human Nuclear Respiratory Factor 1 (NRF1) Orphan Gene (AID 2282987; active = hit-call score of the fitted dose curve at least 0.9, where 1 is the maximum; inactive = score below 0.9). Conditions: HepG2 NRF1 cis-element reporter, Attagene multiplex; actives raise or lower the signal. Put shortly:
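Fluorescence intensity of labelled reporter cDNA fragments, resolved by capillary electrophoresis, served as readout for NRF1 cis-element activity. Transiently transfected HepG2 cells were dosed for 24 hours; activity in either direction was fitted against DMSO negative control.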

Experiment [7] is described as follows: ATG_NFI_CIS: Attagene CIS-FACTORIAL HepG2 Assay for human Nuclear Factor I (NFI) (AID 2282989; active = hit-call score of the fitted dose curve at least 0.9, where 1 is the maximum; inactive = score below 0.9). The following applies: HepG2 cis-regulatory reporter, NFI response element transcription; actives raise or lower the signal. A digest of the protocol:
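Read-out: reporter mRNA via RT-PCR plus capillary electrophoresis with fluorescence detection. Transiently transfected HepG2 (endogenous TF activity on cis promoters), 24 h compound exposure; gain or loss of signal fitted against DMSO.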

The nature of experiment [8]: ATG_M_06_TRANS: Attagene TRANS-FACTORIAL HepG2 Assay for M06 Transcription Factor (Internal Marker) (AID 2282983). The following applies: HepG2 Attagene TRANS M06 internal marker reporter. Put shortly: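 Human liver HepG2 cells bearing transiently transfected chimeric NR-GAL4 reporter units were treated with chemicals for 24 h. Total RNA was reverse-transcribed, reporter sequences amplified and labelled, then quantified by capillary electrophoresis. Activity was fitted upward relative to DMSO.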

For experiment [9], the target named is Oxysterols receptor LXR-alpha (Homo sapiens) (UniProt Q13133). Description: ATG_LXRa_TRANS: Attagene TRANS-FACTORIAL HepG2 Assay for human Liver X Receptor alpha (LXRa) (AID 2282980). The following applies: HepG2 Attagene TRANS reporter, LXRa transactivation. A digest of the protocol:
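Transient HepG2 transfectants, 24 h dosing, RT-PCR/CE mRNA reporter quantitation; gain-of-signal vs DMSO.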

Experiment [10] concerns the target Oxysterols receptor LXR-beta (Homo sapiens) (UniProt P55055). Description: ATG_LXRb_TRANS: Attagene TRANS-FACTORIAL HepG2 Assay for human Liver X Receptor beta (LXRb) (AID 2282981). Conditions: HepG2 Attagene TRANS GAL4-LXRb reporter, mRNA. Put shortly:
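Multiplexed reporter assay, HepG2, 24 h dosing. Fluorescence of labelled RT-PCR products after capillary electrophoresis gives transcript level; positive fitting direction relative to DMSO.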

SMILES strings stand for the structures. Records with an inconclusive call do not appear. Activity calls are given as the source filed them. Rule for the calls, unless noted: active = hit-call score of the fitted dose curve at least 0.9, where 1 is the maximum; inconclusive = response in the unintended direction; inactive = score below 0.9.

Sequence of Hepatocyte nuclear factor 4-alpha (Homo sapiens) (P41235 whole entry, looked up, the tested form may be a part): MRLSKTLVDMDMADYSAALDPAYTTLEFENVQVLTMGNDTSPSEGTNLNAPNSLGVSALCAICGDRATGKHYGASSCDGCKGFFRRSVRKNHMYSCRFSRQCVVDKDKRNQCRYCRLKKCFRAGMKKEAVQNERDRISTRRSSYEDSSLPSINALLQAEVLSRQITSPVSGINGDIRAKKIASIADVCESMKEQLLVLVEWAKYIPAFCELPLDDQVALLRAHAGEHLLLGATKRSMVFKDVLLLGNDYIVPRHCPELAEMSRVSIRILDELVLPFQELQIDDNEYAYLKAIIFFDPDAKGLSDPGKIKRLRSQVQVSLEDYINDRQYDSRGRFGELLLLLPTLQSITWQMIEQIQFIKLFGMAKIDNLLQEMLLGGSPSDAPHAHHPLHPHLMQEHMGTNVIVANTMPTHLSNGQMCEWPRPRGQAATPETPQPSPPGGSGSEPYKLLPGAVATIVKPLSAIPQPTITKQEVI
Sequence of Nuclear respiratory factor 1 (Homo sapiens) (Q16656 whole entry, looked up, the tested form may be a part): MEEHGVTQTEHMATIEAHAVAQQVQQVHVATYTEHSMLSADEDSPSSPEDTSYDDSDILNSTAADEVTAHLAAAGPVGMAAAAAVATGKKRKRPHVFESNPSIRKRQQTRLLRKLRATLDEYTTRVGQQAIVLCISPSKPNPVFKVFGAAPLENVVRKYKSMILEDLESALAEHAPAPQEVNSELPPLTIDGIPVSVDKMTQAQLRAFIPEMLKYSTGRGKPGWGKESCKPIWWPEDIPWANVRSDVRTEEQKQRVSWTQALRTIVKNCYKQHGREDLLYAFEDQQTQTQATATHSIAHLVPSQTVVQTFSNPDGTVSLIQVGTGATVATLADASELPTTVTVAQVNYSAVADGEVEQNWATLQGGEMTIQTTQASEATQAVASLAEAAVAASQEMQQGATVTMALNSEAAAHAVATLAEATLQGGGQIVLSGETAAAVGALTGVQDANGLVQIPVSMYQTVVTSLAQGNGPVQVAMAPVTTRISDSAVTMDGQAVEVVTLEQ
Sequence of Glucocorticoid receptor (Homo sapiens) (P04150 whole entry, looked up, the tested form may be a part): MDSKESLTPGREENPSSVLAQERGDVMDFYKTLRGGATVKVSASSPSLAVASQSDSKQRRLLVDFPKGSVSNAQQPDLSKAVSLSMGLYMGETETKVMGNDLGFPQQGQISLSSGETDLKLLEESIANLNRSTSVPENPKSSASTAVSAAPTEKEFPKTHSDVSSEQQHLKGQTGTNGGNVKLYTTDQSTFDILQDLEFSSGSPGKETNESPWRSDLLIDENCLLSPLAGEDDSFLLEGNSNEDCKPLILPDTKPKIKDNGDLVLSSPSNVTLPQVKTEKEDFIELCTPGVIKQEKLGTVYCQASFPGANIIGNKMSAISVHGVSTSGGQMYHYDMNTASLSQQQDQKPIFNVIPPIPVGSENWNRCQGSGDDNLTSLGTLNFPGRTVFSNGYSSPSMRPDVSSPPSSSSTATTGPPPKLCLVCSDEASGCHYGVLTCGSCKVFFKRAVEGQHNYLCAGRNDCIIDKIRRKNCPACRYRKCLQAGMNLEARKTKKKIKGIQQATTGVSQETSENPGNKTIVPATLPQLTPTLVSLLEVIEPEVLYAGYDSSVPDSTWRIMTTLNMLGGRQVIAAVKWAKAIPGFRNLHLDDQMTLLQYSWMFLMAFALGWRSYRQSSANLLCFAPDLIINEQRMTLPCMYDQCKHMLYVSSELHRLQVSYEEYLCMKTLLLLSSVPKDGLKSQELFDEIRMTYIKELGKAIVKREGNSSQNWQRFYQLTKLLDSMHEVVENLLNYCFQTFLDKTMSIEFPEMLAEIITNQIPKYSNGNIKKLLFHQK
Sequence of Oxysterols receptor LXR-alpha (Homo sapiens) (Q13133 whole entry, looked up): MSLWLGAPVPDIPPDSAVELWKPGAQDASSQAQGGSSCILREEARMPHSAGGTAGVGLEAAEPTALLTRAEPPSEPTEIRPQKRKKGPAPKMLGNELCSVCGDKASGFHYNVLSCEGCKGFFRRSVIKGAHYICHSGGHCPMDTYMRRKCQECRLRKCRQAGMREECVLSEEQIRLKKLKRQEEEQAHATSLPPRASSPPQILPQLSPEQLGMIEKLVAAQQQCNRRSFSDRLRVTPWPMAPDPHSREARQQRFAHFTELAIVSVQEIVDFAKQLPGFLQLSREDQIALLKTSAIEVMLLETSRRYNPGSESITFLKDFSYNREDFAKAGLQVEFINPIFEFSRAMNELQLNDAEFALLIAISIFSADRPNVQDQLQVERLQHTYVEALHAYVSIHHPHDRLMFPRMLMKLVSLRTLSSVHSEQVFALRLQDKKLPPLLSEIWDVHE
Sequence of Transcriptional activator Myb (Homo sapiens) (P10242 whole entry, looked up): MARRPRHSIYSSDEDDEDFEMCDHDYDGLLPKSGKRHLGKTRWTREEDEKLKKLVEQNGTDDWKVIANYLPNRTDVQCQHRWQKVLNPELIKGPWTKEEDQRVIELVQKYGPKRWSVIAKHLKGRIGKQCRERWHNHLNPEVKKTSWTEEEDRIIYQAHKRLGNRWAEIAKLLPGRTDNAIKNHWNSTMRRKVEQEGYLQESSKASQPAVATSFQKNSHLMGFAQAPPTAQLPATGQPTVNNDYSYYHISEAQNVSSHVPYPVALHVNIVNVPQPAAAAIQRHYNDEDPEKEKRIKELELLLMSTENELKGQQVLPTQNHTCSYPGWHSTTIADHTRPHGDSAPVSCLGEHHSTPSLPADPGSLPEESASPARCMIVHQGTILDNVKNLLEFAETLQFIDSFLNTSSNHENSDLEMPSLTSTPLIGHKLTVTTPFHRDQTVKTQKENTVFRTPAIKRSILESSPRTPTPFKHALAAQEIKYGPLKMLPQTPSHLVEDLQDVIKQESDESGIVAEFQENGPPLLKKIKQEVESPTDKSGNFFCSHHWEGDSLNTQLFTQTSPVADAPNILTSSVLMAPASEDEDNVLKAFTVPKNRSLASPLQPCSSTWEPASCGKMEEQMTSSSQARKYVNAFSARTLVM
Sequence of Oxysterols receptor LXR-beta (Homo sapiens) (P55055 whole entry, looked up, the tested form may be a part): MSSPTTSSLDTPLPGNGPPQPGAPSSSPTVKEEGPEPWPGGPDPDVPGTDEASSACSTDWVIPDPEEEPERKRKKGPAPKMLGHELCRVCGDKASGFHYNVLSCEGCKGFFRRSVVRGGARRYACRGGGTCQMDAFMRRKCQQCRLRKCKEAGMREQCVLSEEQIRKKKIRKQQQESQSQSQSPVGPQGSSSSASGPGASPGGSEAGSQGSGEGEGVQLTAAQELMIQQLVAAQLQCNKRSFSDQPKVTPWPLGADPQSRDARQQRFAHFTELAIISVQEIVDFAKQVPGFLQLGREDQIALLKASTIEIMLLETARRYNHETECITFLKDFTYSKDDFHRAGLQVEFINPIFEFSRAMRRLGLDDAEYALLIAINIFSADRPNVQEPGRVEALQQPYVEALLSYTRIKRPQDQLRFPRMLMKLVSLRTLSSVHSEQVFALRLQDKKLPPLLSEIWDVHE
Sequence of Nuclear receptor subfamily 4 group A member 2 (Homo sapiens) (P43354 whole entry, looked up): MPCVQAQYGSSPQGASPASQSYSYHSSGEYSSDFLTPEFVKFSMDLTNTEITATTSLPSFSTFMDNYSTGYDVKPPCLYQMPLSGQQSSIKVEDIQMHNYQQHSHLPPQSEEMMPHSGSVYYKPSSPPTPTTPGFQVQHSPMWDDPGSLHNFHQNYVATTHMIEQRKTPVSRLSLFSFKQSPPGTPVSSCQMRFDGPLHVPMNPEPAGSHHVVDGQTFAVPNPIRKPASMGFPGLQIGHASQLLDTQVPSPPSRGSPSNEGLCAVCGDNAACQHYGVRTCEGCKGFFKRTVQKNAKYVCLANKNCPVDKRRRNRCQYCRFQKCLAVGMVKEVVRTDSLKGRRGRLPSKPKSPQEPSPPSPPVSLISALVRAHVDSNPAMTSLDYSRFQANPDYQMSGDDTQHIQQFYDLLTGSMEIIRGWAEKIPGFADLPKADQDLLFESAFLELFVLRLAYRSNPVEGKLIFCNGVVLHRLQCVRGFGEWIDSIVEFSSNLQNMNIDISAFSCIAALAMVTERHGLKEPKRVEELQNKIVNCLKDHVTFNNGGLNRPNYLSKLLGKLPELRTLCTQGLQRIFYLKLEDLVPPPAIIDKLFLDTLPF

`Cc1c(C(=O)O)c(O)cc2c1C(=O)c1c(O)c([C@@H]3O[C@H](CO)[C@@H](O)[C@H](O)[C@H]3O)c(O)c(O)c1C2=O`: the molecule was classed as inactive in experiment [1], in [2], in experiment [3], in [4], in [5] and in experiment [6]. The molecule was classed as inactive in experiment [7].
Turning to `Clc1cc(Cl)c(Cl)cc1Cl`, the call in experiment [1], in [2], in [8], in experiment [4], in experiment [5] and in experiment [6] was inactive. Besides, in experiment [7], the molecule was called inactive.
Regarding `COc1cc(S(=O)(=O)O)c(C)cc1N=Nc1c(O)ccc2cc(S(=O)(=O)O)ccc12`, the call in experiment [1], in experiment [2], in experiment [8], in [4], in experiment [5] and in [6] was inactive. Besides, the outcome in [7] was inactive.
As for `COc1ccc(C)cc1N`, the call in [1], in experiment [9], in [10], in experiment [8], in experiment [4] and in experiment [5] was inactive. Further, the outcome in experiment [6] and in experiment [7] was inactive.
`CCCCCCCCCCC`: the call in experiment [1], in [2], in [8], in experiment [5], in experiment [6] and in experiment [7] was inactive.
In the case of `CCCCC(CC)COC(=O)CC(C(=O)OCC(CC)CCCC)S(=O)(=O)O` (stereo not drawn), the molecule was called inactive in [1], in experiment [9], in experiment [8], in [4], in [5] and in experiment [6]. Also, the outcome in [7] was inactive.
As to `Cc1oc(-c2ccccc2)nc1CCOc1cccc2c1ccn2CCC(=O)O`, the outcome in [1], in experiment [10], in experiment [3], in experiment [4], in experiment [5] and in experiment [6] was inactive. Besides, the result in experiment [7] was inactive.
Regarding `CC1(C)NC(=O)NC1=O`, the outcome in [1], in experiment [9], in experiment [10], in experiment [2], in experiment [8] and in experiment [3] was inactive. The call in experiment [4], in experiment [5], in experiment [6] and in experiment [7] was inactive.
`CCCCCCCCCCCC(=O)OC`: the call in experiment [1], in [9], in [10], in experiment [2], in experiment [8] and in [4] was inactive. For the same molecule, the result in experiment [5], in experiment [6] and in experiment [7] was inactive.
Take `Cc1nc(-c2ccc3c(c2)CCN(CCC2CCC(NC(=O)/C=C/c4ccc(F)cc4)CC2)CC3)no1` (stereo not drawn): the call in experiment [1], in [8], in experiment [5], in experiment [6] and in [7] was inactive.
What is called AC50 is the concentration at which the activity in the assay is half-maximal. As for `CC(C)(C)c1cc(O)c(C(C)(C)C)cc1O`, the molecule was called inactive in [1], in experiment [9], in [10], in experiment [8], in [3] and in experiment [4]. For the same molecule, the molecule was called inactive in experiment [5]. For the same molecule, the AC50 in experiment [6] was 162 µM (active); in experiment [7], 30.6 µM (active).
As to `Cc1nc(C)nc(N2C[C@@H](C)N(c3ccnc([C@@H](C)O)n3)[C@@H](C)C2)n1`, the molecule was called inactive in [1], in [10], in experiment [8], in [3], in [5] and in experiment [6]. Moreover, the outcome in experiment [7] was inactive.
`Cc1ccc(C(C)C)c(O)c1`: the call in experiment [1], in experiment [10], in experiment [2], in [8], in [4] and in experiment [5] was inactive. In addition, the call in experiment [6] and in experiment [7] was inactive.
On to `CCCCCCCCCCCCCO`, for which the outcome in experiment [1], in experiment [10], in experiment [2], in experiment [8], in [3] and in [6] was inactive. Also, the result in [7] was inactive. Also, in experiment [5], the concentration at half-maximal activity (AC50) was 34.3 µM (active).
On to `CC(C)c1ccc(C(=O)N=C(N)N)cc1S(C)(=O)=O`, for which the result in experiment [1], in experiment [10], in [8], in experiment [3], in experiment [5] and in experiment [6] was inactive. Further, in experiment [7], the molecule was called inactive.
Regarding `O=C(N[C@@H](Cc1ccccc1)[C@@H](O)C(=O)N1C[C@@H](O)[C@@H](O)C1)c1cc2cc(Cl)ccc2[nH]1`, the outcome in experiment [1], in experiment [8], in experiment [3], in experiment [5], in [6] and in [7] was inactive.
`Cc1ccc2ncccc2c1`: the molecule was classed as inactive in experiment [1], in [8], in experiment [5], in experiment [6] and in experiment [7].
As to `Cc1ccc(N(C)C)cc1`, the molecule was classed as inactive in experiment [1], in experiment [2], in experiment [8], in experiment [3], in experiment [5] and in [6]. Moreover, the molecule was called inactive in experiment [7].
Consider `CN1CCN(Cc2cc(-c3ccc4[nH]c(=O)oc4c3)co2)[C@@H](c2ccc(F)cc2)C1`, for which the molecule was classed as inactive in experiment [1], in [9], in experiment [8], in [3], in [4] and in [5]. Moreover, the outcome in [6] and in experiment [7] was inactive.
In the case of `NS(=O)(=O)c1cc2c(cc1Cl)NCNS2(=O)=O`, the molecule was classed as inactive in experiment [1], in experiment [9], in [10], in [2], in experiment [8] and in [3]. In addition, the molecule was called inactive in [4], in [5], in [6] and in experiment [7].
